Test results taken from article PMC10726135, “HNF4α isoforms regulate the circadian balance between carbohydrate and lipid metabolism in the liver”.
Over roughly 18,000 sequences, “log2 normalized intensity” has its median near 0.39; the highest 2% begin near 6.6. The sample holds the highest values, similar sequences and a random draw of the others, so the mix is not that of the screen.

The sequences below were run against T1, HNF4alpha2 (COS-7 nuclear extract) (Homo sapiens, UniProt P41235 1-474) (assay: protein-binding microarray; COS-7 nuclear extract on double-stranded Agilent 4x180k PBM; binding buffer, salt, pH and temperature not given in the material; high values mean tight binding). Conditions: chain copies: 2; label: 3' end of strand 1 on the slide; dsDNA, one strand shown.
T1 sequence: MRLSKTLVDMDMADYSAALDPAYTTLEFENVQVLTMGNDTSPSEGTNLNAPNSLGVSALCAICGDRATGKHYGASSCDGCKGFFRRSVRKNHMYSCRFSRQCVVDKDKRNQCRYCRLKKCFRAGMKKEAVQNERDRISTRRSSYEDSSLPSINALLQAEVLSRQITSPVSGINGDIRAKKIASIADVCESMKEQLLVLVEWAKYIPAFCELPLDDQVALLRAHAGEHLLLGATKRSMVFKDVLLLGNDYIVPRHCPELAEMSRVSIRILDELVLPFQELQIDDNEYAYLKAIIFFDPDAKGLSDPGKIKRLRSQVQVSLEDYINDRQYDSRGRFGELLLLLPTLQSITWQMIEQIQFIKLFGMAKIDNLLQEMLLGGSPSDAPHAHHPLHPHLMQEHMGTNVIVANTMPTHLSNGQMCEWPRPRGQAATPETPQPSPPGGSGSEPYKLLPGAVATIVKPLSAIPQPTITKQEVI
Summary of the method: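 Double-stranded oligonucleotides of ~60 nt, representing ~44,000 test sequences in quadruplicate, made up a custom Agilent SurePrint G3 4x180k array. Nuclear extracts from COS-7 cells transiently transfected by CaPO4 with a human HNF4α isoform expression vector were applied, and bound HNF4α was imaged at 2-µm resolution on an Agilent G2565CA scanner. Binding signal refers to the background-corrected, normalized gProcessedSignal output of Agilent software.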

| Sequence | binding signal [log2 normalized intensity] |
| --- | --- |
| AAAATATGGACTTTGGAATTAAGAAAAGCTGCCTAGGGAGATTAGAGTATCGGTCGA | 5.25 |
| TTAAGATTTGACCCTTGGCCAGGTGCAGTGGCCTAGGGAGATTAGAGTATCGGTCGA | 4.65 |
| CGCTCCCCTCCCCCACCCGCGGTCCGTCCCGCCTAGGGAGATTAGAGTATCGGTCGA | 5.86 |
| TGTCTCTGGTCAGGGAGGGCTTTAGAATGTGCCTAGGGAGATTAGAGTATCGGTCGA | 1.01 |
| CCACTGGAGTCTTGTTTGTCAAGTTTGGTAGCCTAGGGAGATTAGAGTATCGGTCGA | 1.81 |
| CGCCCCCCAGCGGAAGTCCAGTGGTGTCTTGCCTAGGGAGATTAGAGTATCGGTCGA | 3.33 |
| TTTTCCACCCTCCCCTCCCCCTCCTCCCCTGCCTAGGGAGATTAGAGTATCGGTCGA | 7.13 |
| ACAGGAGATCAGATGGGGTGAACTTTGGACGCCTAGGGAGATTAGAGTATCGGTCGA | 8.41 |
| TTCTGATCTTTGACCTCTCCAGGGTCCTTGGCCTAGGGAGATTAGAGTATCGGTCGA | 4.73 |
| CCTCAATGCTATCTCCCAGTTCTTTTGACCGCCTAGGGAGATTAGAGTATCGGTCGA | 2.52 |
| GTGGGAGAAAGCTTTGGACTTTGGGCTGTGGCCTAGGGAGATTAGAGTATCGGTCGA | 5.72 |
| GTCAAGTAGAGACCTGTCTTCCTGGTGACCGCCTAGGGAGATTAGAGTATCGGTCGA | 2.19 |
| CTGAACTTTAAACTGGTGTGTCTTGCCTTTGCCTAGGGAGATTAGAGTATCGGTCGA | 2.06 |
| CCATATCACATTTTAAGGTCTGGCATTCTTGCCTAGGGAGATTAGAGTATCGGTCGA | 1.37 |
| AGGTGACCTTTGCTCCGGTTCCCAATAAGTGCCTAGGGAGATTAGAGTATCGGTCGA | 5.06 |
| GGAGATAACCCATCTGGGGAAAGTGCAAGGGCCTAGGGAGATTAGAGTATCGGTCGA | -0.913 |
| CCTTGCACTATTGACCCAGTGAAACAACACGCCTAGGGAGATTAGAGTATCGGTCGA | 1.65 |
| CATTTTTTTCCACCCTCCCCTCCCCCTCCTGCCTAGGGAGATTAGAGTATCGGTCGA | 6.28 |
| ACATTTTTATCCTTTTTTGAAGGTTAAAGTGCCTAGGGAGATTAGAGTATCGGTCGA | 2.66 |
| ATGCCCCTCCCAGGGACACATGCCCCTTCCGCCTAGGGAGATTAGAGTATCGGTCGA | 5.44 |
| CTGGACTTTGGCTGCAAAATTTGAACAAAAGCCTAGGGAGATTAGAGTATCGGTCGA | 1.55 |
| AATTGACCTTTGATCACTCATGGGCAAGATGCCTAGGGAGATTAGAGTATCGGTCGA | 5.65 |
| TAGGTATGCCCCATGGTAAGAACTACAGTTGCCTAGGGAGATTAGAGTATCGGTCGA | 0.881 |
| GACATGCAGTATGGGGACTTTGGACTCCTGGCCTAGGGAGATTAGAGTATCGGTCGA | 7.53 |
| CTCGGCATCATGCCCTTTGGCCCCCAGAGCGCCTAGGGAGATTAGAGTATCGGTCGA | 6.14 |
| GTTCTGTACTTTGGAACCTGAAAGAGCAACGCCTAGGGAGATTAGAGTATCGGTCGA | 3.87 |
| GCCTAAGCAGGGCTAGACTTTAACCCCCTTGCCTAGGGAGATTAGAGTATCGGTCGA | 5.53 |

| Sequence | binding signal [log2 normalized intensity] |
| --- | --- |
| TTGAAGCAGAGTGTCCCATATCACATTTTAGCCTAGGGAGATTAGAGTATCGGTCGA | 0.955 |
| ATGACCTTTGACTGAGATGGGAGCAGTGCTGCCTAGGGAGATTAGAGTATCGGTCGA | 2.23 |
| AGCAAAGGTCATCCTGGGCTACCGATATGAGCCTAGGGAGATTAGAGTATCGGTCGA | 0.737 |
| AGTGTAAATATTTGAGGACACAAAGTGGACGCCTAGGGAGATTAGAGTATCGGTCGA | 2.09 |
| TTTTAAAATAGATAAGTCCCTAAGAGGAATGCCTAGGGAGATTAGAGTATCGGTCGA | -0.74 |
| AAGACAGGGGCTATTTCTGACCTTTGCACCGCCTAGGGAGATTAGAGTATCGGTCGA | 9.65 |
| CTGCGTAACTTACAGTGCACTTTGACCGCTGCCTAGGGAGATTAGAGTATCGGTCGA | 7.14 |
| CAAAGGACATTTCTAAAAATAGCCTTACTTGCCTAGGGAGATTAGAGTATCGGTCGA | -0.901 |
| TGACAACTGAATGTGACCTTTTGGACCACAGCCTAGGGAGATTAGAGTATCGGTCGA | 6.82 |
| TTGTGAGTCCAAAGGTCAGCCGGGGAAGGTGCCTAGGGAGATTAGAGTATCGGTCGA | 6.71 |
| CCTGACCCCCAGTGGAATGTGCCCTTTGACGCCTAGGGAGATTAGAGTATCGGTCGA | 4.95 |
| GGACAATCATTGTGCAACCTGGACATTGGCGCCTAGGGAGATTAGAGTATCGGTCGA | 2.08 |
| AGCCCTTATATCCACATGGGTCCAAAGTTCGCCTAGGGAGATTAGAGTATCGGTCGA | 8.54 |
| GAAAAAGCTGACGCCCCACCCCCTCCACCCGCCTAGGGAGATTAGAGTATCGGTCGA | 6.44 |
| ACATGAGCTAGTGCTAAAGGTCATATCCAAGCCTAGGGAGATTAGAGTATCGGTCGA | 4.2 |
| TTACAACGCTGTTGTCTGTGACTGGGGTCAGCCTAGGGAGATTAGAGTATCGGTCGA | 3.66 |
| CACTTACAAGTGTACAAAGGTCACTTCTGTGCCTAGGGAGATTAGAGTATCGGTCGA | 6.32 |
| GTGGCTACCTGTGCAGATATTTAACCTTTGGCCTAGGGAGATTAGAGTATCGGTCGA | 4.11 |
| CTCAAGTGACCTTTGACCTCTGGCCTTTGCGCCTAGGGAGATTAGAGTATCGGTCGA | 10.2 |
| TGCTCTCTCATGCCCTTTGCCTCCCTGCATGCCTAGGGAGATTAGAGTATCGGTCGA | 3.45 |
| TTTGATCCTGATGACTGCAGAGCTTGCTCTGCCTAGGGAGATTAGAGTATCGGTCGA | -0.687 |
| TTTGCAACCTTTGATAACCTACAACCTTCTGCCTAGGGAGATTAGAGTATCGGTCGA | 0.304 |
| GTCAAATCACTGAAGCGACCCCTCGAGGCAGCCTAGGGAGATTAGAGTATCGGTCGA | 1.42 |
| AGATATCAGAAATGCATGAGTGACCTTTATGCCTAGGGAGATTAGAGTATCGGTCGA | 4.97 |
| TCACAGTGTGGGGCAAATCTGAGGTCAAAGGCCTAGGGAGATTAGAGTATCGGTCGA | 2.22 |
| AGTGGTTTAAAAACTTATCTTGTGACCTTTGCCTAGGGAGATTAGAGTATCGGTCGA | 6.81 |
| TTCTTTTTTTTTTTTTTTTTTTTTTGAGATGCCTAGGGAGATTAGAGTATCGGTCGA | 3 |
